# Measured values reported in PubChem BioAssay (EPA / NIEHS).
# “And” between values parts separate entries of the source, which are not always exact repeats. Equal values may be shown once. Inconclusive results are not listed. The source made the active and inactive calls. How the source made its calls, unless noted: active means hit-call score of the fitted dose curve at least 0.9, where 1 is the maximum; inactive means score below 0.9. Peptide text beside a SMILES is read from it.
# How the values were obtained:
# [1] = BSK_BT_PBMCCytotoxicity: PBMC Cytotoxicity Assessment in the BioMAP Diversity Plus: BT Assay (AID 2284225); settings: primary human B cells with PBMC;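 further: PBMC viability measured by Alamar Blue dye reduction fluorescence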
# In short: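 Viability by Alamar Blue reduction (6 h, ex/em 546/580 nm) after 90 h culture of SEB/TSST-1-activated PBMC (20 ng/mL each) given compound 1 h before activation. DMSO served as baseline for curve fitting.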
# [2] = read-out: Secreted IgG (sIgG), gene 3500; assay: BSK_BT_sIgG: BioMAP Diversity Plus: BT Assay for Secreted IgG (sIgG) Biomarker Activity (AID 2284226); settings: primary human B cells with PBMC
# In short: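 ELISA quantitation of secreted IgG from human B cells co-cultured with PBMC, sampled 24 h post-dosing. Values fitted relative to DMSO vehicle as baseline, positive fitting direction.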
# [3] = BSK_BT_Bcell_Proliferation: Viability Assessment in the BioMAP Diversity Plus: BT Assay for B cell Proliferation (AID 2284227); settings: primary human B cells with PBMC
# In short: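 Read-out is absorbance at 560 nm from sulforhodamine B staining of total protein, reflecting relative cell numbers in a human B cell and PBMC co-culture after 72 h of chemical exposure. Values were referenced to DMSO.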
# [4] = read-out: Interleukin 6 (IL6), IL6 (gene 3569); assay: BSK_BT_xIL6: BioMAP Diversity Plus: BT Assay for Interleukin 6 (IL6) Biomarker Activity (AID 2284228); settings: primary human B cells with PBMC
# In short: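 Secreted IL-6 in the primary human B cell plus PBMC system, measured by Luminex at 24 h post-chemical, DMSO as baseline. Alamar Blue viability: 75,000 cells/well, chemical 1 h before SEB/TSST-1 (20 ng/mL each), 90 h, then 6 h dye.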
# [5] = CCTE_Mundy_HCI_Cortical_Synap_Neur_Matur_NeuriteSpotCountPerNeuron: CCTE's Synaptogenesis and Neurite Maturation Assay in rat cortical cells for Neurite Spot Count per Neuron Count, Mundy Lab (AID 2284215)
# In short: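 High-content imaging counts synaptophysin puncta along MAP2-labelled neurites per neuron after chemical exposure of rat cortical cells from DIV 7 to termination at DIV 12 (AraC added DIV 5). Loss of signal relative to DMSO.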
# [6] = CCTE_Mundy_HCI_Cortical_Synap_Neur_Matur_SynapseCount: CCTE's Synaptogenesis and Neurite Maturation Assay in rat cortical cells for Synapse Count, Mundy Lab (AID 2284218)
# In short: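 High-content imaging of synaptophysin puncta per MAP2-positive neuron (Hoechst nuclei) in rat cortical cells exposed DIV 7–12 after glial arrest with AraC at DIV 5; decrease relative to DMSO scored.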
# [7] = CCTE_Mundy_HCI_Cortical_Synap_Neur_Matur_NeuriteCount: CCTE's Synaptogenesis and Neurite Maturation Assay in rat cortical cells for Neurite Count, Mundy Lab (AID 2284222);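 further: exposure from day 7 to day 12 in vitro with readout at day 12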
# In short: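 Primary rat cortical cells were plated, treated with AraC at DIV 5, then exposed to chemicals from DIV 7 through DIV 12. After fixation and immunostaining for MAP2 and synaptophysin, imaging quantified neurites, with DMSO as the negative control.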
# [8] = CCTE_Mundy_HCI_Cortical_Synap_Neur_Matur_CellBodySpotCount: CCTE's Synaptogenesis and Neurite Maturation Assay in rat cortical cells for Cell Body Spot Count, Mundy Lab (AID 2284223)
# In short: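 High-content imaging counts synaptophysin puncta on neuronal cell bodies per neuron after MAP2/synaptophysin immunostaining. Rat primary cortical cells, glia arrested with AraC at DIV 5, were exposed DIV 7–12; signal decrease measured against DMSO.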
# [9] = TAMU_PeakParms_SingleDonor1434_Chronotropy: Texas A&M University (TAMU) 1.5-hr Human Induced Pluripotent Stem Cell (iPSC)-derived Cardiomyocytes Calcium (Ca+2) Flux Assay for Cardiotoxicity: Chronotropy (changes in peak frequency) (AID 2284217); settings: actives raise or lower the signal
# In short: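 iPSC-CMs, donor 1434; 4 conc (0.2–100 uM), 0.5% v/v DMSO, 90 min, 37C/5% CO2; Ca2+ flux fluorescence → peak.freq.avg; peak.freq.avg = 0 dropped; bidirectional fit vs DMSO; EC05 POD.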
# [10] = CCTE_Mundy_HCI_hNP1_Pro_ResponderAvgInten: CCTE's Proliferation Assay in human neuroprogenitor cells, Mundy Lab (AID 2284224; active means hit-call score of the fitted dose curve at least 0.9, where 1 is the maximum;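 further: human neural progenitor cells hNP1 derived from WA09 embryonic stem cells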)
# In short: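 Proliferation read as average intensity of BrdU-positive cells, imaged at 26.25 h post-dosing: chemical exposure started after 40–44 h culture, BrdU during final 4 h, paraformaldehyde fixation. Positive-direction fit relative to DMSO.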
compound,measurement,setting,value
C=C(C)C(=O)OCCCCCCCCCCCC,outcome,[1],inactive
same,outcome,[2],inactive
same,outcome,[3],inactive
same,outcome,[4],inactive
COc1ccc(C(=O)/C(Br)=C\C(=O)O)cc1,AC50,[1],27.6 µM (active) and 25.4 µM (active)
same,AC50,[2],6.83 µM (active) and 8.75 µM (active)
same,AC50,[3],25.4 µM (active) and 18.6 µM (active)
same,AC50,[4],20 µM (active)
CCCCCCOC(=O)CCCCC(=O)OCCCCCC,outcome,[2],inactive
same,outcome,[3],inactive
same,outcome,[4],inactive
Cc1noc(NS(=O)(=O)c2ccc(N)cc2)c1C,outcome,[5],inactive
same,outcome,[6],inactive
same,outcome,[7],inactive
same,outcome,[8],inactive
O=C1CCCCCCCCCCC1,outcome,[2],inactive
same,outcome,[3],inactive
same,outcome,[4],inactive
CC(c1cc(C(C)(C)C)cc(C(C)(C)C)c1O)c1cc(C(C)(C)C)cc(C(C)(C)C)c1O,AC50,[2],5.95 µM (active)
same,AC50,[3],28.1 µM (active)
same,AC50,[4],32.3 µM (active)
CCCCCCCCCCCC(C)=O,outcome,[2],inactive
same,outcome,[3],inactive
same,outcome,[4],inactive
C[N+](C)(C)CCCNS(=O)(=O)C(F)(F)C(F)(F)C(F)(F)C(F)(F)C(F)(F)C(F)(F)C(F)(F)C(F)(F)F,outcome,[1],inactive
same,AC50,[2],52.4 µM (active) and 52.6 µM (active)
same,outcome,[3],inactive
same,outcome,[4],inactive
CC(C)c1cccc(C(C)C)c1N,outcome,[2],inactive
same,outcome,[3],inactive
same,outcome,[4],inactive
CC1=CC=C(C(C)C)CC1,AC50,[2],20 µM (active)
same,outcome,[3],inactive
same,outcome,[4],inactive
C=CC(=O)OCCCCCCOC(=O)C=C,AC50,[1],14.3 µM (active)
same,AC50,[2],5.85 µM (active)
same,AC50,[3],13.2 µM (active)
same,AC50,[4],7.22 µM (active)
CCN1CN(CC)CN(CC)C1,outcome,[2],inactive
same,outcome,[3],inactive
same,outcome,[4],inactive
CCCCNS(=O)(=O)c1ccccc1,outcome,[5],inactive
same,outcome,[6],inactive
same,outcome,[7],inactive
same,outcome,[8],inactive
CCC1(C)C(=O)N(Cl)C(=O)N1Cl (centres undefined),outcome,[1],inactive
same,outcome,[2],inactive
same,outcome,[3],inactive
same,outcome,[4],inactive
CC/C=C\C/C=C\C/C=C\CCCCCCCC(=O)OC,AC50,[2],5.15 µM (active)
same,AC50,[3],21.6 µM (active)
same,AC50,[4],13.5 µM (active)
CC(C)[N+](C)(CCOC(=O)C1c2ccccc2Oc2ccccc21)C(C)C,outcome,[2],inactive
same,outcome,[3],inactive
same,outcome,[4],inactive
c1ccc2c(c1)[nH]c1ccccc12,outcome,[1],inactive
same,outcome,[2],inactive
same,outcome,[3],inactive
same,outcome,[4],inactive
CC(C)CCCCCOC(=O)CS,outcome,[2],inactive
same,outcome,[3],inactive
same,outcome,[4],inactive
CC=C(C)C(C)=O,outcome,[2],inactive
same,outcome,[3],inactive
same,outcome,[4],inactive
CCCCC1C(=O)N(c2ccccc2)N(c2ccccc2)C1=O,outcome,[1],inactive
same,outcome,[2],inactive
same,outcome,[3],inactive
same,outcome,[4],inactive
COC(=O)[C@H](Cc1ccccc1)NC(=O)[C@@H](N)CC(=O)O (H-Asp-Phe-OMe),outcome,[5],inactive
same,outcome,[9],inactive
same,outcome,[6],inactive
same,outcome,[7],inactive
same,outcome,[8],inactive
same,outcome,[10],inactive
C=CC(=O)OCCCCCCCC(C)C,AC50,[2],20 µM (active)
same,outcome,[3],inactive
same,outcome,[4],inactive
CC1(C)CC(O)CC(C)(C)N1[O],outcome,[1],inactive
same,outcome,[2],inactive
same,outcome,[3],inactive
same,outcome,[4],inactive
O=C(Oc1ccccc1)c1ccccc1C(=O)Oc1ccccc1,outcome,[2],inactive
same,AC50,[3],26.2 µM (active)
same,outcome,[4],inactive
O=C(O)C(F)(F)C(F)(F)C(F)(F)C(F)(F)C(=O)O,outcome,[10],inactive
same,outcome,[1],inactive
same,outcome,[2],inactive
same,outcome,[3],inactive
same,outcome,[4],inactive
Cc1c(C(=O)c2c[nH]n(C)c2=O)ccc(S(C)(=O)=O)c1C1=NOCC1,outcome,[5],inactive
same,outcome,[6],inactive
same,outcome,[7],inactive
same,outcome,[8],inactive
COC(OC)(C(=O)c1ccccc1)c1ccccc1,outcome,[2],inactive
same,outcome,[3],inactive
same,outcome,[4],inactive
Oc1c(Cl)cc(Cl)c(Cl)c1Cl,AC50,[2],33.5 µM (active)
same,outcome,[3],inactive
same,outcome,[4],inactive
C=CC(=O)OCC(C)OCC(C)OCC(C)OC(=O)C=C (centres undefined),AC50,[2],3.06 µM (active)
same,AC50,[3],11.5 µM (active)
same,AC50,[4],5.07 µM (active)
COc1ccc(C(=O)c2ccccc2)c(O)c1,outcome,[2],inactive
same,outcome,[3],inactive
same,outcome,[4],inactive
CCOC(=O)C1=NOC(c2ccccc2)(c2ccccc2)C1,AC50,[2],20 µM (active)
same,outcome,[3],inactive
same,AC50,[4],6.05 µM (active)
C=CC(=O)NCOCCCC,outcome,[2],inactive
same,outcome,[3],inactive
same,outcome,[4],inactive
CCCCCCCO,outcome,[2],inactive
same,outcome,[3],inactive
same,outcome,[4],inactive
Oc1ccc(/C=C/c2cc(O)cc(O)c2)cc1,AC50,[2],6.86 µM (active)
same,AC50,[3],24.5 µM (active)
same,AC50,[4],35.4 µM (active)
CCOC(=O)/C=C\C(=O)OCC,outcome,[2],inactive
same,outcome,[3],inactive
same,outcome,[4],inactive
O=C(Cl)c1c(Cl)c(Cl)c(C(=O)Cl)c(Cl)c1Cl,outcome,[2],inactive
same,outcome,[3],inactive
same,outcome,[4],inactive
Cc1c(O)cccc1O,outcome,[2],inactive
same,outcome,[3],inactive
same,outcome,[4],inactive
CCCCCCCCC(CO)CCCCCC (centres undefined),AC50,[2],33.7 µM (active)
same,outcome,[3],inactive
same,AC50,[4],30.2 µM (active)
CC=C(C)C=CC=C(C)C,AC50,[2],12.3 µM (active)
same,AC50,[3],26.9 µM (active)
same,AC50,[4],14.1 µM (active)
Nc1cccc(N)n1,outcome,[2],inactive
same,outcome,[3],inactive
same,outcome,[4],inactive
C=CC(=O)NC(C)(C)C,outcome,[2],inactive
same,outcome,[3],inactive
same,outcome,[4],inactive
CCc1cccc(C)c1N(C(=O)CS(=O)(=O)O)C(C)COC (centres undefined),outcome,[2],inactive
same,outcome,[3],inactive
same,outcome,[4],inactive
CCCCCC1=CCCC1=O,AC50,[2],20 µM (active)
same,outcome,[3],inactive
same,outcome,[4],inactive
c1ccc2sc(SSN3CCOCC3)nc2c1,AC50,[2],8.43 µM (active)
same,AC50,[4],13.3 µM (active)
Clc1cc(Cl)c(Cl)c(Cl)c1Cl,outcome,[2],inactive
same,outcome,[3],inactive
same,outcome,[4],inactive
CCNc1nc(NC(C)(C)C)nc(OC)n1,AC50,[2],13.9 µM (active)
same,outcome,[3],inactive
same,outcome,[4],inactive
CC(Cl)COP(=O)(OCC(C)Cl)OCC(C)Cl (centres undefined),outcome,[2],inactive
same,outcome,[3],inactive
same,outcome,[4],inactive
O=C1CCCCCCCCCCCN1,outcome,[2],inactive
same,outcome,[3],inactive
same,outcome,[4],inactive
CCCCCCC=O,outcome,[2],inactive
same,outcome,[3],inactive
same,outcome,[4],inactive
CCOC(=O)C1=NN(c2ccc(Cl)cc2Cl)C(C)(C(=O)OCC)C1 (centres undefined),AC50,[2],20 µM (active)
same,outcome,[3],inactive
same,outcome,[4],inactive
Fc1ccc(Br)cc1,outcome,[2],inactive
same,outcome,[3],inactive
same,outcome,[4],inactive
C=CCCCCCCCCC=O,outcome,[2],inactive
same,outcome,[3],inactive
same,outcome,[4],inactive
CC/C=C\CCOC(=O)c1ccccc1O,AC50,[2],7.02 µM (active)
same,outcome,[3],inactive
same,outcome,[4],inactive
